Bioassay records as filed in PubChem BioAssay.
HEK293 cAMP ctrl: counter-screen for TSHR agonists: cAMP increase in parental HEK293; parental HEK293 CNG cAMP sensor, membrane potential fluorescence; Potency, µM (doses to about 57.1 µM), for inactives: at the highest dose activation, most hits filed as activators; actives 2.5% (n = 73,000); AID 938; also: % of control where 0% means no effect; nearly all actives have a fitted effect of over 55% in size
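Parental HEK 293 cells stably expressing a cAMP-gated CNG channel were loaded with membrane potential dye containing 100 uM RO 20-1724 for 60 min. Compound added for 30 min; depolarization read as fluorescence intensity at 590 nm.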
GBA activity: human lysosomal glucosylceramidase modulation; P04062; purified enzyme, resorufin glucoside fluorescence (screen aimed at inhibitors), 20 min; Potency, µM; actives 1.1% (n = 48,000); in the data active = potency below about 15 µM; inconclusive = mostly about 16 µM to 33 µM;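 also: the screen sought inhibitors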
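Wild-type enzyme at 0.2 nM final in 50mM citric acid/KH2PO4, 10mM sodium taurocholate, 0.01% tween-20, pH 5.9, with resorufin beta-D-glucopyranoside at 30 uM final. Compounds titrated, 20 min at RT, red fluorescence read; AC50 from titration.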
Caspase-1 inhib: allosteric or competitive inhibitors of human caspase-1. P29466. Caspase-1 enzyme, Ac-WEHD-AFC fluorogenic rate. Potency, µM (titrated, usually from 57.5 µM), without a hit: at the highest dose activity change, negative = inhibition, actives largely listed as inhibitors. actives 0.03% (n = 75,000). AID 900;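 also: plate controls were vehicle for no effect and no substrate for full effect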
TSHR agonist: agonists of human thyroid stimulating hormone receptor; P16473; HEK293-CNG-TSHR cells (CNG channel as cAMP sensor), membrane potential dye, cAMP; Potency, µM (series often up to 57.1 µM), inactives show at the highest dose activation, hits mostly activators; actives 0.48% (n = 73,000); AID 926; active = well fitted activation curve with a large enough effect in the main read-out, with a control signal flat, not every such curve was filed as active; inconclusive = small, poorly fitted or top-dose-only effect, or a change in a side signal; inactive = no such curve, though single readings can be large or run the other way; % of control where 0% means no effect;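 also: the control signal comes from parental cells without the receptor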
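cAMP rise detected as CNG-channel membrane depolarization by fluorescent dye (emission 590 nm), 30 min after compound, following 60 min dye loading containing 100 uM RO 20-1724 at room temperature. Cells: TSHR/CNG HEK 293, with parental CNG HEK 293 as control.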
Bst PK mod: alters activity of Bacillus stearothermophilus pyruvate kinase; purified pyruvate kinase, luminescence ATP production; ribose 5-phosphate activator present at AC10; Potency, µM; actives 1.2% (n = 51,000); in the data active = potency below about 11 µM; inconclusive = mostly about 12 µM to 25 µM;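 the screen sought inhibitors and activators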;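 also: scaled between full activation by ribose 5 phosphate and full inhibition by luteolin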
Casp7 inh: blocks human caspase-7 allosterically or competitively; P55210; recombinant caspase-7, Ac-DEVD-AFC fluorescence rate; Potency, µM (titrated, usually from 57.5 µM), without a hit: at the highest dose activity change, negative = inhibition, hits mostly inhibitors; actives 0.02% (n = 75,000); AID 889; active = well fitted inhibition curve with a large enough effect in the main read-out, with a control signal flat, not every such curve was filed as active; inconclusive = small, poorly fitted or top-dose-only effect, or a change in a side signal; also: % of control where 0% means no effect
Numbers without * were called inactive; ! = a repeat was not active; [ ] = remark or other dose. The list is not random: actives were taken first. Their share in the collection is about 4%. Unless noted, calls follow the shape of the dose curve; as a rule, active = well fitted curve in the direction sought with a large enough effect; inconclusive = small, poorly fitted or top-dose-only effect, or another doubt; inactive = no such curve, though single readings can be large; an effect the other way counts as inactive or inconclusive. Potency is read from the fitted curve at half-maximal effect.

`O=c1c(O)c(-c2ccc(O)c(O)c2)oc2c(OC[C@H]3O[C@@H](O)[C@@H](O)[C@H](O)[C@@H]3O)c(O)cc(O)c12` gave HEK293 cAMP ctrl -1% and TSHR agonist 10%.
`CCOC(=O)C1=C(c2ccccc2)NC(SCC(=O)Nc2cccc(C)c2)=C(C#N)C1c1ccco1` (stereo unspecified) gave HEK293 cAMP ctrl 10%, GBA activity inactive, Caspase-1 inhib -14%, TSHR agonist 7%, Bst PK mod >57 and Casp7 inh -11%.
`O=C(CN1CCN(S(=O)(=O)c2cc(Cl)ccc2Cl)CC1)Nc1ccc2c(c1)OCCO2` gave HEK293 cAMP ctrl 27%, GBA activity inconclusive, Caspase-1 inhib 1%, Bst PK mod 4.7* and Casp7 inh -5%.
`OCCNc1ncnc2c1ncn2[C@@H]1O[C@@H](CO)[C@H](O)[C@@H]1O` gave HEK293 cAMP ctrl -9%[11.4 µM], Caspase-1 inhib -1%[11.5 µM], TSHR agonist 5%[11.4 µM] and Casp7 inh 0%[11.5 µM].
For CSCSC1=C(C#N)C(c2ccc(Cl)cc2)C(C(C)=O)=C(C)N1 (stereo unspecified) the results were HEK293 cAMP ctrl 25µM*, Caspase-1 inhib -14%, TSHR agonist inconclusive and Casp7 inh -11%.
CSc1nnc2n(-c3ccccc3)c(=O)c3c4c(sc3n12)CCC4 was read as HEK293 cAMP ctrl 5%, GBA activity >77, Caspase-1 inhib 1%, TSHR agonist 4%, Bst PK mod 2.8* and Casp7 inh -1%.
Screening C=CCSc1nnc(-c2ccc(Cl)cc2Cl)o1 returned HEK293 cAMP ctrl 11%[11.4 µM], Caspase-1 inhib -1%, TSHR agonist 22%[11.4 µM] and Casp7 inh 0%.
For CCC(C)(C)n1nnnc1C(c1ccccn1)N1CCOCC1 (stereo unspecified) the results were HEK293 cAMP ctrl 8%, GBA activity >77, Caspase-1 inhib -14%, TSHR agonist -9%, Bst PK mod >57 and Casp7 inh -11%.
`COc1ccccc1N1CCN(CCCNc2cc(=O)n(C)c(=O)n2C)CC1` gave HEK293 cAMP ctrl 13µM*!, Caspase-1 inhib -2%, TSHR agonist inconclusive and Casp7 inh 5%.
Cc1cccc2cc(CN(Cc3nnnn3Cc3ccco3)C3CCCC3)c3nnnn3c12 was read as HEK293 cAMP ctrl 10µM*, GBA activity 9.8*, Caspase-1 inhib -1%, TSHR agonist inconclusive, Bst PK mod >57 and Casp7 inh -3%.
Cc1nc2cc(NC(=O)Nc3nccs3)ccc2n1C was read as HEK293 cAMP ctrl -3%, Caspase-1 inhib 1%, TSHR agonist -7%, Bst PK mod 11* and Casp7 inh 0%.
`CC(C)(C)c1ccc(S(=O)(=O)/C=C\C#N)cc1` gave HEK293 cAMP ctrl 25µM*!, Caspase-1 inhib -2%, TSHR agonist inconclusive and Casp7 inh -2%.
CCN(CC)c1nc(Nc2ccccc2)nc(Oc2ccc(=O)[nH]n2)n1 was read as HEK293 cAMP ctrl 14%, GBA activity >77, Caspase-1 inhib -6%, TSHR agonist 11%, Bst PK mod >57 and Casp7 inh -11%.
`CCC1CCCCN1CC(=O)Nc1cc(C)nn1-c1nc(C)cc(C)n1` (stereo unspecified) gave HEK293 cAMP ctrl 25µM*, GBA activity >77, Caspase-1 inhib 0%, TSHR agonist inconclusive, Bst PK mod >57 and Casp7 inh 0%.
`CC(C)(N)C(=O)N[C@@H]1C(=O)N2[C@@H]1SC(C)(C)[C@H]2C(=O)O` gave HEK293 cAMP ctrl 0%[11.4 µM], Caspase-1 inhib -2%[11.5 µM], TSHR agonist -5%[11.4 µM] and Casp7 inh 0%[11.5 µM].
For Cc1cc(C)c(C(=O)CSc2nnc(-c3ccccc3Br)o2)cc1C the results were HEK293 cAMP ctrl 16µM*, GBA activity >77, Caspase-1 inhib -17%, TSHR agonist inconclusive, Bst PK mod >57 and Casp7 inh -20%.
CN(C)c1ccc(-c2cc(N(C)Cc3ccco3)ncn2)cc1 was read as HEK293 cAMP ctrl -2%, Caspase-1 inhib -9% and Casp7 inh -11%.
O=C(CS(=O)(=O)c1cn(Cc2cccc(F)c2)c2ccccc12)N1CCOCC1 was read as HEK293 cAMP ctrl 11%, GBA activity >77, Caspase-1 inhib -2%, TSHR agonist 1%, Bst PK mod >57 and Casp7 inh 2%.
Screening O=C(CSc1nc2sc3c(c2c(=O)n1Cc1ccco1)CCC3)N1CCc2ccccc21 returned HEK293 cAMP ctrl 15%, GBA activity >77, Caspase-1 inhib -1%, TSHR agonist 20%, Bst PK mod >57 and Casp7 inh -2%.
Cc1cc(C(=O)N[C@@H](c2ccccc2)[C@]2(C)C[C@H]2[C@@H](C)C(=O)Nc2ccc3ccccc3c2)no1 was read as HEK293 cAMP ctrl inconclusive, Caspase-1 inhib -3%, TSHR agonist inconclusive and Casp7 inh -3%.
COc1ccc2c(c1OC)C(Cc1ccccc1)N1CCc3cc4c(cc3C1C2)OCO4 (stereo unspecified) was read as Caspase-1 inhib -14% and Casp7 inh -16%.
Cc1cccc(NS(=O)(=O)c2ccc(Cl)c(C(=O)O)c2)c1 was read as HEK293 cAMP ctrl -5%, Caspase-1 inhib -3%, TSHR agonist 4% and Casp7 inh -1%.
For CS(=O)(=O)Nc1cccc(-c2nc(NCc3ccccc3)c3ccccc3n2)c1 the results were HEK293 cAMP ctrl 25µM*, Caspase-1 inhib -5%, TSHR agonist inconclusive and Casp7 inh -7%.
CO/N=C\c1ccc(C(=O)N2[C@H](c3ccc(C)cc3)[C@@H](C)CC[C@H]2C(=O)OC)cc1 was read as HEK293 cAMP ctrl 2µM*, Caspase-1 inhib 0%[11.5 µM], TSHR agonist inconclusive and Casp7 inh 2%[11.5 µM].
CCN1CCN(c2cc(C)c3cc(NC(=O)Cc4ccc(OC)c(OC)c4)ccc3n2)CC1 was read as HEK293 cAMP ctrl 1%, Caspase-1 inhib -5%, TSHR agonist -3% and Casp7 inh -7%.
Cc1nc(NCc2ccccc2)c2nc(-c3ccccc3)n(C(C)CN(C)C)c2n1 (stereo unspecified) was read as HEK293 cAMP ctrl 24%, Caspase-1 inhib -1%, TSHR agonist 17% and Casp7 inh 1%.
c1cncc(-c2nnc(-c3ccco3)o2)c1 was read as HEK293 cAMP ctrl 4%, GBA activity >77, Caspase-1 inhib 0%, TSHR agonist -2%, Bst PK mod >57 and Casp7 inh -3%.
Screening C[C@@H](C(=O)N[C@@H](CO)Cc1ccccc1)[C@H]1C[C@]1(C)[C@H](NC(=O)OCc1ccccc1)c1ccccc1 returned HEK293 cAMP ctrl 10µM*, Caspase-1 inhib -5%, TSHR agonist inconclusive and Casp7 inh -2%.
O=C1C(C=Nc2ccccc2O)=C(O)c2ccccc21 was read as HEK293 cAMP ctrl 4%, GBA activity >77, Caspase-1 inhib 0%, TSHR agonist -10%, Bst PK mod 7.3* and Casp7 inh -1%.
Screening c1ccc(-c2ccc(N3CCCC4(CCNCC4)C3)cc2)cc1 returned HEK293 cAMP ctrl -53%, Caspase-1 inhib -5%, TSHR agonist inconclusive and Casp7 inh -3%.
